Screening data deposited in PubChem by National Center for Advancing Translational Sciences (NCATS).
BAZ2B inh = BAZ2B (human) inhibition; Q9UIF8; AlphaScreen BAZ2B-H3K14Ac peptide displacement; Potency, µM (doses to about 114 µM), for inactives: at the highest dose activity change, negative = inhibition, usual class: inhibitors; 360,000 compounds, 4.4% hits; AID 504333; further: on the % scale 0 is the no-effect control and ±100 the full control effect; nearly all actives have a fitted effect of over 60% in size
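Complex of BAZ2B and biotin-H3K14Ac (50 nM apiece) forms over 30 min at RT, then faces library compounds up to 110 uM for another 30 min; AlphaScreen beads added, 20 min dark incubation, luminescence read.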
Sfp inh = inhibitors of Bacillus subtilis Sfp phosphopantetheinyl transferase; Q9F4F7; Biochemical Sfp PPTase activity, qHTS; Potency, µM, inactives show largest response in the series, negative = inhibition, actives largely listed as inhibitors; 310,000 compounds, 3.5% hits; AID 1490;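 further: the enzyme is Sfp with the accession as filed and its product quenches rhodamine fluorescence; 0% = enzyme reaction without inhibitor and -100% = no enzyme wells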
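Fluorescence-quenching assay with 15 nM Sfp, 5 uM rhodamine-CoA and 12.5 uM BHQ-2-labelled ybbR peptide in pH 7.6 Hepes/MgCl2 buffer. Enzyme was pre-incubated with compound for 15 min at room temperature. Rate was taken from the 30-min fluorescence change (525/598 nm).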
JMJD2A Tudor = blocks the human JMJD2A Tudor domain; O75164; AlphaScreen JMJD2A-Tudor / H3K4me3 peptide binding; 390,000 compounds, 4.4% hits; AID 504339; Potency, µM (doses to about 114 µM), for inactives: at the top dose activity change, negative = inhibition, hits mostly inhibitors; further: on the % scale 0 is the no-effect control and ±100 the full control effect; nearly all actives have a fitted effect of over 50% in size
G9a block = blocks human histone lysine methyltransferase G9a. G9a H3K9 monomethylation, AlphaScreen, 2 h. Potency, µM (titrated, usually from 102 µM), for inactives: top-dose activity, negative = inhibition, most hits filed as inhibitors. 350,000 compounds, 8.8% hits; further: on the % scale 0 is the no-effect control and ±100 the full control effect; nearly all actives have a fitted effect of over 75% in size
Target sequence (Q96KQ7 913-1193 limits assumed): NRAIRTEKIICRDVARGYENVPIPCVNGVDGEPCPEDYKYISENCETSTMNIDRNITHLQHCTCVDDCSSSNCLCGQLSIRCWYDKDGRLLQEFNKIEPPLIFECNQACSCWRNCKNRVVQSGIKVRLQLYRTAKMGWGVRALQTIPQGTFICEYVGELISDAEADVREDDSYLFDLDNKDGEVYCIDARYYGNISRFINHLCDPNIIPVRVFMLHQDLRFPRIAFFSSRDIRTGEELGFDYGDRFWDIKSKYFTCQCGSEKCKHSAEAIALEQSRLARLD
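G9a (20 nM) was preincubated 15 min with compound, then reacted 2 h at room temperature with 500 nM biotin-H3K9 peptide and 20 µM SAM. Monomethyl-H3K9 detected by AlphaScreen using anti-H3K9me1 antibody.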
TDP1 block = blocks human tyrosyl-DNA phosphodiesterase 1 | 350,000 compounds, 0.28% hits | recombinant TDP1, AlphaScreen DNA substrate cleavage | Potency, µM (top dose mostly 130 µM), without a hit: top-dose activity change, negative = inhibition, most hits filed as inhibitors; further: on the % scale 0 is the no-effect control and ±100 the full control effect; nearly all actives have a fitted effect of over 40% in size
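Compounds were preincubated with Tdp1 (1 nM final) for 15 min at room temperature before substrate (15 nM final) started a 5 min reaction; beads (10 ug/ml final) were then added for 10 min before AlphaScreen detection.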
HP1b chromo inh = HP1-beta chromodomain-methylated histone interaction inhibition; P83916; AlphaScreen HP1-beta / biotin-H3K9me3 peptide binding; Potency, µM (doses to about 114 µM), for inactives: top-dose activity change, negative = inhibition, hits mostly inhibitors; 390,000 compounds, 0.56% hits; AID 540317; further: nearly all actives have a fitted effect of over 70% in size
Target sequence (P83916 whole entry, looked up): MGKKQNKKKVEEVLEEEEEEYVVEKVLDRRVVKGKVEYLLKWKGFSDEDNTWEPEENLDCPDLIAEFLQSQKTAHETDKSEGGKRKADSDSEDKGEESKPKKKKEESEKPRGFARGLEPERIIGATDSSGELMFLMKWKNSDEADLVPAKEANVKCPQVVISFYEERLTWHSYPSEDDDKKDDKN
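HP1-beta protein (50 nM final) preincubated 30 min at room temperature with biotinylated H3(1-18)K9me3 peptide (50 nM) in PBS pH 7.4, 0.01% Tween-20, then compound added for 30 min. AlphaScreen streptavidin donor/nickel chelate acceptor beads (10 ug/mL final), 30 min dark, luminescence read.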
Numbers without * were called inactive; u = inconclusive; x = not tested or not shown; ! = not active in a repeat; [ ] = remark or other dose. An excerpt weighted towards active compounds, which were near 12% of everything screened. The call rests on the fitted dose curve; in most records, active means well fitted curve in the direction sought with a large enough effect; inconclusive means small, poorly fitted or top-dose-only effect, or another doubt; inactive means no such curve, though single readings can be large; an effect the other way counts as inactive or inconclusive. Potency means the concentration at half of the fitted maximal effect.

SMILES	BAZ2B inh	Sfp inh	JMJD2A Tudor	G9a block	TDP1 block	HP1b chromo inh
Cn1nnc2c(N3CCN(c4ccc(F)cc4)CC3)ncnc21	-12.5%	x	39.8µM*	-27.4%[59 µM]	-5.2%	11.9%
CN1CN(C)C(c2ccncc2)=C1c1ccncc1	-8.6%	-10.6%	-7.0%	39.8µM*	-4.3%	21.7%
COC(=O)c1ccc(CSc2ccc3nnc(-c4cccnc4)n3n2)o1	-14.9%	0.6%	x	25.1µM*	-3.1%	x
O=[S+]([O-])(c1ccc2c(c1)OCCO2)N1CCN([S+](=O)([O-])c2c(F)cc(F)cc2Br)CC1	x	x	-24.0%	x	x	x
Cc1ccc(-n2nc(CO)c(C(=O)NCc3cccnc3)n2)cc1C	-11.3%	x	-9.1%	2.4%[59 µM]	0.0%	19.1%
C/C(=N\NC(N)=O)C1CC(Cc2ccccc2)C(=O)O1 (centres undefined)	-13.5%	9.7%	-16.1%	-0.7%	2.4%	11.0%
CCn1nc(C)c(C2C(C#N)=C(N)OC3=C2C(=O)CCC3)c1C (centres undefined)	12.4%	-7.9%	2.4%	19.4%[59 µM]	-2.6%	50.0%
COC(=O)c1ccccc1NC(=O)c1ccc(COc2cccc3ccccc23)o1	0.8%	56.2µM*	0.8%	u	5.1%	37.2%
O=S(=O)(Cc1ccccc1)Nc1ccc(Br)cn1	-14.4%	33.0%	-3.5%	70.8µM*	4.8%	63.0%
CN(CCC1CCOCC1)C(=O)CC1C(=O)NCCN1Cc1ccccc1F (centres undefined)	-16.3%	3.2%	-10.3%	8.91µM*	3.1%[56.1 µM]	22.3%
Cc1c(NS(=O)(=O)c2cc(C(=O)NCCN(C)C)ccc2Cl)c(=O)n(-c2ccccc2)n1C	79.4µM*	10.7%	u	u	x	10.5%
COc1ccc(OC)c(-n2c(=O)c3ccccc3c3ccccc3c2=O)c1	u	6.9%	u	10µM*	0.0%	23.3%
COC(=O)c1c(-c2cccc(C)c2)csc1N	u	-27.8%	u	u	0.0%	u
COC1=C(Nc2ccccc2OC)C(=O)c2ccccc2C1=O	8.91µM*	-18.4%	44.7µM*	-161.5%[59 µM]	x	35.5µM*
CC(C)c1nc(-c2ccccc2)c(-c2ccccc2)[nH]1	0.8%	u	-4.5%	20.6%	7.0%	5.5%
Cc1ccccc1S(=O)Cc1ccc(C(=O)NC2CCCCCC2)o1 (centres undefined)	x	x	-25.7%	-24.4%[59 µM]	2.3%	10.1%
CCOC(=O)c1ccc(N2C(=O)C=CC2=O)cc1	u	3.55µM*	22.4µM*	u	6.8%	20µM*
CCN(CC)c1ccc(S(=O)(=O)N2CCCCC2)cc1NC(=O)C1CSC2(C)CCC(=O)N12 (centres undefined)	-15.3%	x	-25.2%	4.4%[59 µM]	0.3%	16.5%
Brc1cccc(Nc2nc(-c3cccnc3)cs2)c1	-1.2%	-5.9%	-12.4%	x	x	37.6%
c1ccc(-n2cnnc2SCc2cn3ccsc3n2)cc1	-24.9%	-2.6%	-9.8%	u	-1.9%	9.6%
COc1ccccc1CCC(=O)Oc1ccc(C#N)cc1OC	1.6%	-9.2%	42.1%	25.1µM*	3.4%	117.5%
CC(C)=NOCc1ccc(-c2cn([C@@H]3COC[C@H]3O)nn2)cc1	-4.1%	13.9%	x	39.8µM*	2.6%	x
S=c1[nH]nc(C(c2ccccc2)C2CCCCC2)o1 (centres undefined)	-28.8%	7.2%	-11.4%	44.7µM*	8.4%	-13.3%
COc1ccccc1N1CCN(C(c2cc3ccc(C)cc3[nH]c2=O)c2nnnn2C2CCCC2)CC1 (centres undefined)	u	39.8µM*	u	28.2µM*	1.9%	-0.8%
CCOC(=O)C1CCN(C(=O)Cn2ncc3c4ccccc4n(Cc4ccccc4F)c3c2=O)CC1	0.8%	x	-1.3%	-0.2%[59 µM]	2.5%	31.4%
SMILES	BAZ2B inh	Sfp inh	JMJD2A Tudor	G9a block	TDP1 block	HP1b chromo inh
Cn1c(C(=O)N2CCC(C(N)=O)CC2)cc2cc(Cl)ccc21	-4.8%	19.4%	-24.0%	x	5.5%	27.4%
COc1ccc(NC(=O)CSc2oc(-c3ccco3)nc2S(=O)(=O)c2ccc(C)cc2)c(OC)c1	-12.8%	x	-19.8%	-21.7%[59 µM]	0.0%	19.0%
OC[C@H]1NC[C@@H](O)[C@@H](O)[C@@H]1O	x	-15.4%	x	x	7.5%	x
Cc1ccc(C(=O)N/C(=C/c2ccco2)C(=O)Nc2cccc(C(=O)O)c2)cc1	22.2%	44.7µM*	79.4µM*	x	-11.0%	2.1%
COc1ccc(C(CCN2CCOCC2)c2c(OC)cc(OC)c3ccc(=O)oc23)cc1 (centres undefined)	x	x	-15.1%	x	1.9%[56.1 µM]	10.9%
COc1cc(CNC(=O)c2cccc(COc3ccc(Cl)cc3)c2)cc(OC)c1	4.3%	u	5.6%	8.7%	-1.9%	48.8%
COc1cc(NC(=O)C(CCS(C)(=O)=O)N2Cc3ccccc3C2=O)cc(OC)c1OC (centres undefined)	u	x	-14.2%	u	-5.0%	18.8%
COc1ccc(Cl)c2sc(N(CCN(C)C)C(=O)c3ccc4c(c3)OCCO4)nc12	u	x	u	50.1µM*	-4.8%[0.505 µM]	-29.9%
COc1ccc(-n2c(CNC(=O)c3ccc(S(=O)(=O)N4CCCC4)cc3)n[nH]c2=S)cc1	-6.9%	-2.1%	7.94µM*	u	-0.5%	8.9%
CCOc1ccccc1OCC(=O)Nc1cc2c(cc1C(=O)O)OCCCO2	-11.0%	79.4µM*	-0.8%	25.1µM*	2.4%	57.0%
COc1ccccc1NC(=O)c1cc(-c2ccc(C)o2)nc2ccccc12	-11.5%	-5.0%	-9.7%	39.8µM*	5.1%[0.0935 µM]	4.2%
Cc1nc2ncccn2c1-c1csc(Nc2ccc(N(C)C)cc2)n1	31.6µM*	u	28.2µM*	7.94µM*	12.0%	u
CN1CCN(/N=C/c2nc(-c3ccccc3)n3ccccc23)CC1	u	-9.7%	u	14.1µM*	2.6%	-5.4%
CC(=O)Nc1ccc(S(=O)(=O)Nc2ccccc2C(=O)N2CCCC2)cc1	-9.6%	-3.3%	-13.1%	-12.4%	x	24.1%
Cc1o[nH]c(=O)c1CCC(N)C(=O)O (centres undefined)	x	3.7%	x	21.9%[59 µM]	0.0%	x
O=C(Nc1cccc(S(=O)(=O)Nc2ccccc2F)c1)c1ccc2ccccc2n1	u	8.91µM*	25.1µM*	2.82µM*	5.0%	u
COc1cccc(NC(=O)CN(C)CC(=O)NC(C)c2ccccc2)c1 (centres undefined)	6.3%	5.5%	-1.4%	70.8µM*	0.0%	30.5%
Cc1ccccc1NC(=O)c1c(C)oc2ccc(O)c(CN3CCCCCC3)c12	-9.7%	x	-26.4%	-20.1%[59 µM]	3.7%	-27.3%
CN(C)c1ccc(/C=N/Nc2nncc3ccccc23)cc1	-3.0%	-2.4%	-19.9%	28.2µM*	x	44.8%
c1ccc2cc(N3CCCCC3)ccc2c1	x	x	-30.3%	x	x	27.9%[57 µM]
O=C(c1ccc(Oc2ccc([N+](=O)[O-])cc2)cc1)N1CCCCCC1	-32.8%	-10.7%	-16.7%	5.2%	7.4%	25.9%
